In PubChem BioAssay AID1159580 (chemical genetic matrix, 2015):
About 2,000 (36%) of roughly 5,500 compounds were called active. Not shown: some 18% with an inconclusive outcome. Rule as the data show it: active = normalized growth mostly below about 0.91 (no sharp cut-off); inconclusive = no clear call, values can overlap the other calls; inactive = mostly above about 0.92. The list shows a part of the results.

Experiment: chemical genetic growth profiling, strain panel (AID 1159580);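 also: tested at 20 µM; growth read once vehicle control cultures reached saturation at 30 °C; 1 = growth at the plate median or of vehicle wells; lower values mean less growth of the strain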
Conditions: S. cerevisiae deletion strains, growth OD

Measured: normalized growth

OC[C@H]1O[C@@H](n2cnc3c(Nc4ccccc4)ncnc32)C(O)[C@H]1O (some centres not stated)
inactive: locus YAL040C, strain CLN3, active compounds read low 0.966 | locus YCL061C, strain MRC1 (second series), active compounds read low 0.999 | locus YDR363W, strain ESC2, active compounds read low 0.908 | locus YER002W, strain NOP16, active compounds read low 0.977 | locus YJR075W, strain HOC1, active compounds read low 1.01 | locus YMR307W, strain GAS1, active compounds read low 1.02 | locus YNL128W, strain TEP1, active compounds read low 0.987 | locus YNL175C, strain NOP13, active compounds read low 0.98 | locus YNL197C, strain WHI3, active compounds read low 0.963 | locus YNL224C, strain SQS1, active compounds read low 0.979 | locus YNL322C, strain KRE1, active compounds read low 1.02 | locus YOR083W, strain WHI5 (second series), active compounds read low 0.96
